# A number with no mark means an inactive call. No rule for the calls is given here.
# Target: Pantothenate synthetase (Mycobacterium tuberculosis (strain ATCC 25618 / H37Rv)) (UniProt P9WIL5)
# Test: Recombinant Mtb pantothenate synthetase (PanC) inhibitors, coupled enzyme, confirmatory (AID 375);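 also: 0% = full reaction with vehicle and 100% = no enzyme background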
# Conditions: coupled enzyme assay; at 10 µM, hits give high values
# Pantothenate synthetase (Mycobacterium tuberculosis (strain ATCC 25618 / H37Rv)), sequence (P9WIL5 whole entry, looked up): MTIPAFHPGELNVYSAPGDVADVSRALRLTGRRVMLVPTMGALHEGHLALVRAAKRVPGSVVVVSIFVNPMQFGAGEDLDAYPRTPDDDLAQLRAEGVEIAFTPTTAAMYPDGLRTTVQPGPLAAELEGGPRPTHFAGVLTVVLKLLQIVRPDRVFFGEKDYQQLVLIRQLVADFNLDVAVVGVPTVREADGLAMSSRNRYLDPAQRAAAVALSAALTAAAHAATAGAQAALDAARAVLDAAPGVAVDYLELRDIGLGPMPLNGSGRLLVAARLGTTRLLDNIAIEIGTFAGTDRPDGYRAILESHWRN
row,Compound,inhibition
1,COc1ccc(Br)cc1S(=O)(=O)N1CC(C)OC(C)C1 (stereo not given),7%
2,O=C(Oc1cccc2cccnc12)c1cccc(-n2cnnn2)c1,0%
3,CCOC(=O)CNC(=O)CSc1ncnc2c1cnn2-c1ccccc1,0%
4,COc1ccccc1C1N(c2ccc(F)cc2)C(=O)C2CCCN21 (stereo not given),0%
5,CC(C)(NC(=O)N1CCCC1)c1cccc(C(C)(C)NC(=O)N2CCCC2)c1,0%
6,Cn1cc(C(=O)c2ccc(F)cc2)cc1-c1nc2ccccc2n1C,6%
7,O=C(O)CCc1ccc(-c2cccs2)o1,6%
8,COC(=O)c1cc(OC)c(OC)cc1NC(=O)CC1CCCCC1,1%
9,Cn1c(=O)[nH]c(=O)c2c1nc(NC1CCCCC1)n2CC(=O)NC1CCCCC1,0%
10,O=C(COC(=O)CSc1nnc(-c2ccc(Cl)cc2)o1)NCc1ccc2c(c1)OCO2,12%
11,Cc1onc(-c2ccccc2)c1C(=O)N1CCN(C(=O)c2ccco2)CC1,0%
12,CCn1c(SC)nc2c(c1=O)SC(C)C2 (stereo not given),0%
13,CCC1CCCCN1S(=O)(=O)c1ccc(C(=O)Nc2nnc(-c3ccccc3Cl)o2)cc1 (stereo not given),4%
14,Cc1c(C(=O)N2CCCC2)sc(NC(=O)c2cccs2)c1C#N,0%
15,Cc1cc(C)cc(N2C(=O)CC(N3CCOCC3)C2=O)c1 (stereo not given),0%
16,Cn1c(SCC(=O)c2cc3ccccc3o2)nnc1-c1ccccc1,1%
17,Nc1nc(C(=O)N2CCOCC2)nn1S(=O)(=O)c1ccc(Cl)cc1,0%
18,CCOC(=O)Nc1ccc2c(c1)N(C(=O)CCN1CCOCC1)c1ccccc1S2,3%
19,c1ccc2c(c1)sc1nnnn12,12%
20,CCC(=O)NC1(C(F)(F)F)C(=O)NC(C)=C1C#N (stereo not given),6%

row,Compound,inhibition
1,O=C(c1csc2ccccc12)n1cccn1,0%
2,c1ccc(SCc2nc3ccccc3[nH]2)nc1,4%
3,O=C(NC(=O)c1cccc(F)c1)OC[C@@H]1CCCN2CCCC[C@H]12,0%
4,CC(C)C(CO)NC(=O)CC(=O)NC(CO)C(C)C (stereo not given),2%
5,CCC(C)(C(=O)NC1CCCC1)N(Cc1cccs1)C(=O)Cc1cccs1 (stereo not given),0%
6,O=C(CCCn1c(=O)c2sccc2n(Cc2ccc(F)cc2)c1=O)NCc1ccco1,1%
7,CCCc1cc(=O)oc2cc(C)cc(OC(=O)c3ccco3)c12,0%
8,CN(Cc1ccccc1)Cc1c[nH]c2ccccc12,0%
9,CCCCC[C@H](O)/C=C/C1=C(CCCCCCC(=O)O)C(=O)CC1,0%
10,CCCn1c(=N)n(CCOc2ccc(OC)cc2)c2ccccc21,0%
11,CCCCNS(=O)(=O)c1ccc(OC)c2ncccc12,3%
12,Cn1c(-c2ccc(C(C)(C)C)cc2)n[nH]c1=S,0%
13,Cc1cc(C(=O)N2CCN(C(c3ccccc3)c3ccccc3)CC2)no1,3%
14,Cc1cccc(N2C(=O)CC(N3CCN(c4cccc(C(F)(F)F)c4)CC3)C2=O)c1 (stereo not given),1%
15,CN1CCCC(OC(=O)COc2ccc(Br)cc2)C1 (stereo not given),3%
16,N#Cc1c(-c2ccc3c(c2)OCO3)csc1N,9%
17,Cc1occc1C(=O)Nc1ccc(S(=O)(=O)N2CCN(C)CC2)cc1,0%
18,COC(=O)Cn1c(CN2CCOCC2)nc2c1c(=O)n(C)c(=O)n2C,0%
19,CCC1CCCCN1C(=O)Cn1c(C(=O)OC)cc2sc(Cl)cc21 (stereo not given),0%
20,Nc1c(C(=O)NCCc2ccccc2)nnn1Cc1ccccc1,0%

# — PubChem BioAssay
